Measurements from article PMC4336329 (PLoS ONE, 2015).
Hit rate of the full screen: of about 310,000 compounds, about 14,000 (4.5%) showed an effect of 50% or more. Effects have a minus sign here. The list comes from a sample in which strong results are over-represented; it also holds similar structures and randomly drawn compounds.

Each molecule was assayed against human ether-à-go-go-related gene (hERG) potassium channel (human, UniProt Q12809) (assay: primary screen, population patch clamp on CHO cells stably expressing hERG; higher = less effect of the substance).
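Also: peak tail current of the secondary pulse compared with the same well before compound.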

Chain of human ether-à-go-go-related gene (hERG) potassium channel (Q12809 whole entry, looked up): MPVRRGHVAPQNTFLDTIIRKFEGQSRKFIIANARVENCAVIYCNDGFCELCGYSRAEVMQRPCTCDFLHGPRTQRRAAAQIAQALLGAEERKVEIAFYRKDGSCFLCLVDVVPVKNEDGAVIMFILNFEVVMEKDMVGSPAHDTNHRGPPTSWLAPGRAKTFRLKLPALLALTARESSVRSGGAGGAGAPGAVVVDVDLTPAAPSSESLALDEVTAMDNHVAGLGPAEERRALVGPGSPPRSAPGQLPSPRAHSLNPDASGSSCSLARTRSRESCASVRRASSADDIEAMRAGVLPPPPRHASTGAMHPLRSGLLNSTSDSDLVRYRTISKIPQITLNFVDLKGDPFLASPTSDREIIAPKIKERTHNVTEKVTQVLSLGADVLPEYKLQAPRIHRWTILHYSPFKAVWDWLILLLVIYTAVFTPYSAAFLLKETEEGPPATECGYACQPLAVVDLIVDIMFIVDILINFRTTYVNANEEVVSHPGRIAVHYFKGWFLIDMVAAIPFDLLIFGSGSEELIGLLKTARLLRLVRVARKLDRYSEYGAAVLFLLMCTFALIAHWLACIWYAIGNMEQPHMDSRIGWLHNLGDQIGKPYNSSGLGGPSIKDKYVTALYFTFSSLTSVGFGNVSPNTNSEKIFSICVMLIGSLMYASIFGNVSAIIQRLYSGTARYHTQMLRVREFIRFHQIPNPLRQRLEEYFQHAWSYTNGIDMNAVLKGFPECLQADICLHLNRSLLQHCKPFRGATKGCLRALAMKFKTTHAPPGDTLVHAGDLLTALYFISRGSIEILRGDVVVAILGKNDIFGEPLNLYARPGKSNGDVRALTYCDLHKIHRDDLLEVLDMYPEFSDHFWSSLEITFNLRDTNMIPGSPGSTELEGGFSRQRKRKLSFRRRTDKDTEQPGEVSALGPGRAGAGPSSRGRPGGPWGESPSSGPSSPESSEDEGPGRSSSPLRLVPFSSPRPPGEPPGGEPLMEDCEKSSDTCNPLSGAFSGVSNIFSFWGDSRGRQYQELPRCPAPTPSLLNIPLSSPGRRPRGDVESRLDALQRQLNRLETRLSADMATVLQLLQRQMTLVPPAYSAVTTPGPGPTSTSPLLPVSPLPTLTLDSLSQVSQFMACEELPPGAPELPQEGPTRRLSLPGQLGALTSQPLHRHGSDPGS

SMILES | hERG current change (%, negative = inhibition) at 10uM
CSCC(C)N1CCC(CO)(CCCc2ccccc2)CC1 (stereo not drawn) | -55.7%
Cc1cc(NC(=O)c2cc(CC(C)C)on2)no1 | 7.66%
CCOc1ccccc1N1C(=O)NC(=O)C(CCc2ccncc2)(CCc2ccncc2)C1=O | -29.6%
COc1ccccc1CNc1ncc(-c2ccc(F)cc2)n1C.O=C(O)C(=O)O | -62%
Cc1ccc2nc(SCC(=O)N3CCC(C)CC3)nc(=O)n2c1 | -9.74%
COc1ccc2c(c1)c1nc3ccccc3nc1n2Cc1ccc(OC(C)C)c(OC)c1 | -0.905%
CC(C)(C)NC(=O)COc1ccc(CNc2ccc3[nH]c(=O)[nH]c3c2)cc1 | -1.87%
Cc1cccc(N/C(=N/S(=O)(=O)c2ccccc2)c2ccccc2)n1 | -24.9%
CCn1c(COc2cccc(OC)c2)nnc1SCC(=O)Nc1cccc(OC)c1 | -41.1%
CCn1c(CNc2ccc(F)cc2)nnc1SCC(=O)Nc1ccccc1OC | -30.2%
CC12CCC(C(=O)Nc3nc4ccc(Br)cc4s3)(OC1=O)C2(C)C (stereo not drawn) | -2.78%
CCOc1ccc(N(CC(=O)NC2CCCC2)C(=O)CCCC(=O)Nc2ccccn2)cc1 | -10.8%
O=C(O)CN1CCc2ccccc2C1 | 21.3%
CCC1(C)Cc2nc3[nH]c(=S)n(-c4ccccc4C)c(=O)c3cc2CO1 (stereo not drawn) | 4.44%
Cc1cc(=O)oc2cc(OCc3cc4c(cc3Cl)OCO4)ccc12 | 8.74%
CCOC(=O)c1c2c3c(cccc3n(C)c1=O)C(=O)c1ccccc1-2 | -71.8%
c1ccc(CCN2CN=C(Nc3nc4ccccc4s3)NC2)cc1 | -1.49%
CC(=O)c1cccc(NCC(=O)Nc2cccc(S(=O)(=O)N3CCCCC3)c2)c1 | -31.6%
Cc1cccc(C)c1NC(=S)N1CCCN(C)CC1 | 15.2%

SMILES | hERG current change (%, negative = inhibition) at 10uM
COc1cccc(-c2cc(C(=O)NCCCn3ccnc3)c3ccccc3n2)c1 | -71.8%
Cl.O=C(CNC1CCN(Cc2ccccc2)CC1)Nc1ccc(S(=O)(=O)N2CCCCC2)cc1 | -69.7%
O=C(C1CCCN(Cc2ccccc2F)C1)N1CCc2ccccc2C1.O=C(O)C(=O)O (stereo not drawn) | -22.6%
Cc1ccc(Nc2nc(NCc3ccco3)c3ccccc3n2)cc1.Cl | 16.9%
O=C(NCC(=O)N1CC=C(c2ccccc2)CC1)c1ccco1 | -78.4%
CC(C)c1cc(CNC(=O)c2ccc(OC3CCN(Cc4ccccn4)CC3)cc2)on1 | -16.1%
C[C@@H](CSc1ccccc1)CN1CC[C@H](NC(=O)OCc2ccccc2)CCC1=O | -44.2%
CCC(=O)Nc1nnc(S(=O)(=O)N2CCCC2)s1 | 8.85%
O=C(COc1ccc(Cl)cc1Cl)N1CCCN(C(=O)COc2ccc(Cl)cc2Cl)CC1 | -47.2%
Cc1cc(-c2ccc(C)c(S(=O)(=O)N3CCN(c4ccccn4)CC3)c2)on1 | -21.2%
COc1ccc(CNC(=O)CN(Cc2ccccc2)C(=O)c2csnn2)cc1 | -32.3%
COC(=O)c1ccc(-c2nc(CN3CCN(Cc4cccc(C)c4)CC3)c(C)o2)cc1 | -25.3%
COCCCn1c(SCC(=O)Nc2ccc(C)cc2)nc2ccccc2c1=O | -2.1%
C=C(C)Cn1c(=O)c2c(nc3n2CC(C)CN3Cc2ccccc2)n(C)c1=O (stereo not drawn) | -65.6%
Cc1ccc(OCC(=O)NCCN2CCN(C(=O)COc3ccc(C)cc3)CC2)cc1 | -65.9%
Cc1cc(C(=O)CN2C(=O)c3ccccc3C2=O)c(C)n1C1CC1 | -1.31%
COc1ccc(N2CCN(S(=O)(=O)CCNC(=O)C3CCCCC3)CC2)cc1 | 5.98%
CSCC[C@H](NC(=O)[C@@H]1Cc2ccccc2CN1)C(=O)Nc1ccc2c(c1)OCCO2 | -65.5%
CN(CC(=O)Nc1ccccc1Cl)C(=O)Cn1cc(C(F)(F)F)cc(Cl)c1=O | -6.27%

SMILES | hERG current change (%, negative = inhibition) at 10uM
C[n+]1ccccc1/C=N/O.[Cl-] | 17.3%
CCC1CCCCN1C(=O)c1cc(COc2ccc3ncccc3c2)on1 (stereo not drawn) | 0.129%
CCN1CCN(CCCCOc2ccccc2F)CC1.O=C(O)C(=O)O | -9.65%
CCc1c(C)nc2ncnn2c1N1CCCC(C(=O)Nc2ccc(NC(C)=O)cc2)C1 (stereo not drawn) | 14.2%
CC1(C)CC(CC(=O)Nc2ccccc2[N+](=O)[O-])C(=O)O1 (stereo not drawn) | -1.77%
O=C(O)CC(c1ccc(Cl)cc1)N1C(=O)CCC1=O (stereo not drawn) | -7.96%
COC(=O)c1ccc(C(=O)OC)c(NC(=O)/C=C/C(=O)O)c1 | 5.06%
Cc1ccc(Cl)cc1N1CCN(S(C)(=O)=O)CC1 | -5.31%
CCOC(=O)CC(NC(=O)c1cc2ccccc2oc1=O)c1cccc([N+](=O)[O-])c1 (stereo not drawn) | -58.5%
Cn1c(Nc2ccc(F)cc2)nc2ccccc21 | -51.7%
CSc1c(CC(=O)Nc2ccccc2Cl)n(Cc2ccccc2)c2ccccc12 | 8.86%
COc1ccc(NC(=S)N2CCC(C(=O)c3ccc(OC)cc3)CC2)cc1 | -45.4%
C#CCOc1nc(Nc2cccc([N+](=O)[O-])c2)nc(OCC#C)n1 | -10.1%
COc1cc2c(cc1NC(=O)CN1CCN(S(=O)(=O)c3ccccc3F)CC1)oc1ccccc12 | 10.1%
CNC(=S)NNC(=O)Cc1ccc(O)cc1 | -3.23%
O=C(CSc1nc2ccc(Cl)cc2[nH]1)N1CCN(C(=O)c2ccco2)CC1 | -56.1%
Nc1nnc(CSCc2ccc(Cl)cc2Cl)s1 | 0.235%
COc1cccc2cc(C(=O)NC(C)c3ccccc3)c(=O)oc12 (stereo not drawn) | 16.3%
Cc1ccc(S(=O)(=O)N2CCOCC2)cc1C(=O)NCCCn1ccnc1 | 15.6%
